HCMV antiviral: human cytomegalovirus inhibition | 410,000 tested, 4.5% active | HFF cells, HCMV-luciferase reporter, 72 h; hits give low values | activity change, negative = inhibition, % at 57.5 µM | AID 1259415; in the data active = activity change below about -60%; inconclusive = no clear call, values can overlap the other calls; inactive = above about -39%
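Screen run at 2 compound doses on HFFs infected with reporter HCMV, MOI 1 PFU/cell. Luciferase activity from cell lysates at 72 h post infection gave inhibition relative to buffer-only and Salinomycin wells.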
HCV inh: inhibitors of hepatitis C virus infection; Huh7.5.1 HCVcc-Cre infection, luciferase reporter, 44 h; Potency, µM (top dose mostly 41.8 µM), inactives show at the top dose activity change, negative = inhibition, actives largely listed as inhibitors; 340,000 tested, 3.4% active; also: potency is read from the fitted curve at half-maximal effect
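Antiviral activity was scored by luciferase reporter output from cells infected with HCVcc-Cre (~0.5 moi) in presence of compound, 44 h infection period, cells seeded 1,000/well 4 h prior.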
FMDV antiviral: antivirals against foot and mouth disease virus. FMDV antiviral cell-based qHTS. Potency, µM (titrated, usually from 57.9 µM), inactives show at the top dose activity change, negative = inhibition, most hits filed as inhibitors. 410,000 tested, 1.2% active. AID 1159524; calls by dose curve; tested in HEK293T cells; also: read-out not given here; potency is read from the fitted curve at half-maximal effect; nearly all actives have a fitted effect of over 45% in size
AmpC inh no detg: blocks E. coli AmpC beta-lactamase in detergent-free assay | AmpC nitrocefin hydrolysis, absorbance 480 nm, 0.0001% Triton | Potency, µM (doses to about 57.1 µM), inactives show top-dose activity change, negative = inhibition, actives largely listed as inhibitors | 330,000 tested, 0.52% active | AID 485341;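 also: potency is read from the fitted curve at half-maximal effect; plate controls were no compound for no effect and no enzyme for full effect; nearly all actives have a fitted effect of over 20% in size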
Target sequence (P00811 whole entry, looked up): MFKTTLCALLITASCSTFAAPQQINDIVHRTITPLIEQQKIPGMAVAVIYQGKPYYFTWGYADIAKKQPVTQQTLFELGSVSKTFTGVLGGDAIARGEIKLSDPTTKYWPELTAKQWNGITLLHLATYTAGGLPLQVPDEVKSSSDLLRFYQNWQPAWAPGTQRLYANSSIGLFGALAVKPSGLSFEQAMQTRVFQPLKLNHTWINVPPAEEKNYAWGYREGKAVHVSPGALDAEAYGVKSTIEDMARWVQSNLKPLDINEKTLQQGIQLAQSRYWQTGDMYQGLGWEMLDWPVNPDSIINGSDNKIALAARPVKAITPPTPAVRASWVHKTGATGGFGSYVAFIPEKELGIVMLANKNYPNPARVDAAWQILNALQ
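AmpC (5.3 nM in the dispensed reagent) in 20 mM phosphate pH 7.0 with 0.01% (detergent screen) or 0.0001% Triton X-100 was preincubated with compounds for 15 min at room temperature. Nitrocefin was then added from an 800 uM solution, and hydrolysis was followed at 480 nm.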
AmpC inh detg: AmpC beta-lactamase inhibition with detergent present | P00811 | AmpC hydrolysis of nitrocefin, absorbance 480 nm, 0.01% Triton | Potency, µM (highest dose often 114 µM), without a hit: at the highest dose activity change, negative = inhibition, most hits filed as inhibitors | 370,000 tested, 0.041% active;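 also: potency is read from the fitted curve at half-maximal effect; 0% = no-compound wells and -100% = no-enzyme wells; nearly all actives have a fitted effect of over 25% in size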
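20 mM phosphate pH 7.0 + 0.01% (detergent screen) or 0.0001% Triton X-100; 5.3 nM AmpC reagent; cpd preinc 15 min RT; nitrocefin (800 uM stock) to start; A480 q20 s × 4 min; Activity was normalised to no-enzyme and no-compound control wells.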
An asterisk follows results filed as active; ? = inconclusive; · = not tested or not shown. This is a sample that favours compounds with a hit; in the whole collection about 7.3% have one here. Unless noted, calls follow the shape of the dose curve; as a rule, active = well fitted curve in the direction sought with a large enough effect; inconclusive = small, poorly fitted or top-dose-only effect, or another doubt; inactive = no such curve, though single readings can be large; an effect the other way counts as inactive or inconclusive. Unless noted, % is scaled to controls: 0 for no effect and ±100 for the full control effect.

SMILES	HCMV antiviral	HCV inh	FMDV antiviral	AmpC inh no detg	AmpC inh detg
COC(=O)C1=C(C)N(Cc2ccc(C(F)(F)F)cc2)C(=NCc2ccc3c(c2)OCO3)NC1c1ccccc1 (stereo not drawn)	-100*	·	·	·	·
O=C(Cn1c(=O)n(-c2ccc(F)cc2)c(=O)c2sc3ccccc3c21)NC1CCCCC1	-1	·	-1%	·	-5%
Cc1ccc(C)c(Cn2c(=O)n(-c3ccc(CC(=O)NCc4ccco4)cc3)c(=O)c3sccc32)c1	?	13%	0%	11µM*	?
O=C(COc1ccccc1)Nc1nc(-c2ccncc2)cs1	-13	-9%	28µM*	-46%	-15%
COCc1c(C#N)c(NCc2cc(OC)c(OC)c(OC)c2)nc(C)c1[N+](=O)[O-]	-34	11µM*	14µM*	69%	1%
Cc1cc(C)cc(NC(=O)Cn2c(=O)oc3cc(S(=O)(=O)N4CCC(C)CC4)ccc32)c1	-68*	-22%	-22%	-46%	?
COc1ccc2c(c1)-c1nc(NC(=O)c3cc(OC)c(OC)c(OC)c3)sc1CC2	-16	·	-7%	·	32%
COc1ccc(C(=O)Nc2nc(CC(=O)NCCc3ccccc3OC)cs2)cc1	2	?	0%	-3%	-18%
CCOC(=O)c1c(NC(=O)CSc2cn(CCNC(=O)c3ccc(OC)cc3)c3ccccc23)sc2c1CCC2	-11	·	-11%	·	-1%
CCOC(=O)c1cccc(Nc2nc(C(=O)OCC)nc3ccccc23)c1	-15	·	?	·	2%
O=C(CCc1nnc2ccc(N3CCC4(CC3)OCCO4)nn12)N1CCCCC1	33	3%	26%	1%	-8%
CCOc1ccccc1N1CCN(c2ncnc3scc(-c4ccc(OC)cc4)c23)CC1	-60*	?	?	-22%	3%
CCOC(=O)N1CCC(NC(=O)c2cc(S(=O)(=O)N3CCCCC3)ccc2F)CC1	-2	-6%	39%	53%	4%
CN(C)/C=C/C(=O)c1ccc2noc(-c3ccccc3)c2c1	-63*	?	-6%	-59%	3%
CC(C)c1ccc(C(=O)NCCCN2CCOCC2)cc1	-15	1%	32%	0%	-1%
CC(CCc1ccccc1)NS(=O)(=O)c1ccccc1F (stereo not drawn)	29	-5%	10%	-28%	?
COc1ccc2cc([C@H](C#N)C3CCCC3)ccc2c1	-9	·	·	·	·
CNS(=O)(=O)c1cn(CC(=O)NCc2ccccc2OC)cc1S(=O)(=O)NC	·	-8%	22%	-6%	0%
C[C@@H]1CN([C@H](C)CO)C(=O)CCCn2cc(nn2)CO[C@H]1CN(C)S(=O)(=O)c1ccccc1	26	·	2%	·	·
COc1ccc(-c2noc(CCC(=O)NC3CCCCCC3)n2)cc1	-22	-26%	-10%	12%	0%
CCOc1cccc2cc(-c3nc4ccc(C(=O)O)cc4[nH]3)c(=O)oc12	47	·	11µM*	-18%	-10%
COc1cccc2c1C(=O)c1c(O)c3c(c(O)c1C2=O)C[C@](O)(C(C)=O)C[C@H]3O[C@@H]1C[C@@H](N)[C@@H](O)[C@@H](C)O1	-100*	8.9µM*	-4%	158%	-13%
COC(=O)c1sc(NC(=O)CSc2nnnn2C)nc1C	85	-12%	34%	-22%	?
Cc1csc(NC(=O)C2CC(=O)N(c3ccc4c(c3)OCCO4)C2)n1 (stereo not drawn)	14	-13%	4%	6%	-17%
CCCCC(=O)OCC(=O)C1(O)Cc2c(O)c3c(c(O)c2C(OC2CC(NC(=O)C(F)(F)F)C(O)C(C)O2)C1)C(=O)c1c(OC)cccc1C3=O (stereo not drawn)	-98*	3.5µM*	-3%	·	·
SMILES	HCMV antiviral	HCV inh	FMDV antiviral	AmpC inh no detg	AmpC inh detg
CCS(=O)(=O)c1ncc(Cl)c(C(=O)N(Cc2ccccc2)c2ccc(OC)cc2)n1	-99*	·	11µM*	·	8%
CC(C)c1ccc(N2C(=O)NC(=O)/C(=C\C=C\c3ccco3)C2=O)cc1	-95*	?	?	?	?
CCc1nc(SCC(=O)N2c3ccccc3CC2C)c2c(C)c(C)sc2n1 (stereo not drawn)	-38	13µM*	·	-24%	?
COc1ccc(NS(=O)(=O)c2ccc3nc(COc4cccc5ccccc45)[nH]c3c2)cc1	-79*	?	-20%	4µM*	-4%
Cn1c(/C=C/c2cccc([N+](=O)[O-])c2)nc2ccccc2c1=O	-61*	-15%	-29%	-4%	0%
CC(C)(C)c1ccc(C(=O)NC(=S)Nc2nc3c(s2)CCCC3)cc1	-76*	?	?	-38%	3%
CCOC(=O)c1c(CC(C)C)csc1NC(=O)COC(=O)c1cc(OC)c(OC)cc1[N+](=O)[O-]	-71*	-7%	-1%	-29%	-3%
COc1ccc(C(=O)c2c(-c3ccc(OC)cc3)oc3ccccc23)cc1	14	-56%	0%	-5%	3%
CCc1ccc(NC(=O)c2ccc(F)c(S(=O)(=O)N3CCC(C)CC3)c2)cc1	-29	·	?	·	-5%
CCOC(=O)c1cc(C)nnc1C(=O)OCC	14	·	-4%	·	·
CCOc1ccccc1Nc1ncnc2ccccc12	-17	10µM*	-32%	-10%	-6%
O=S1(=O)c2ccc(Br)cc2OC2CCCC[C@@H]2N1Cc1ccccc1 (stereo partly drawn)	9	·	·	·	·
Cc1ccc(C(CC(=O)Nc2cc(C)cc(C)c2)N2Cc3ccccc3C2=O)cc1 (stereo not drawn)	-9	·	14%	·	2%
O=C(NCC(c1ccco1)N1CCCC1)c1cc2cc(Cl)ccc2o1 (stereo not drawn)	-25	13µM*	-1%	1%	3%
CCN1C(=O)/C(=C/N(C(C)=O)c2ccccc2)N(c2ccccc2)C1=S	3	-8%	32µM*	1%	0%
CCC(C)Sc1nc2c(c(=O)[nH]1)C(c1cccs1)C1=C(CCCC1=O)N2 (stereo not drawn)	-93*	-2%	-28%	-58%	5%
CC(C)CCn1c(=O)c2sccc2n2c(CCCC(=O)N3CCC(N4CCCCC4)CC3)nnc12	?	13µM*	-19%	-15%	1%
O=c1c(-c2ccnn2-c2ccc(F)cc2)cnc2n1CCS2	22	9%	-12%	-13%	2%
CC(=O)c1cccc(NC(=O)c2ccc(-n3c(C)nnc3C)cc2)c1	18	·	0%	·	-5%
CCOC(=O)C1CCN(CCCSc2ccc(C)cc2)CC1	42	1%	-9%	·	·
CCSc1ccccc1C(=O)N1CCN(c2nc3ccccc3s2)CC1	-67*	·	?	·	-3%
Cc1ccc2nc(SCC(=O)c3ccc(O)cc3O)[nH]c2c1	13	1%	89%	-52%	3%
O=C1CSc2ccc(S(=O)(=O)N3CCN(c4ccccc4F)CC3)cc2N1	-76*	?	?	-30%	0%
CC(=O)c1c(C)[nH]c(C(=O)OCC(=O)Nc2ccc3c(c2)OCCO3)c1C	-29	?	?	-36%	·

Screening data deposited in PubChem by National Center for Advancing Translational Sciences (NCATS).
